Compound activity as filed in PubChem BioAssay.
AMA1-RON2 inh – disrupts binding of P. falciparum AMA1 to RON2; AlphaScreen AMA1-biotinylated RON2 peptide binding; 360,000 compounds, 0.2% hits; Potency, µM (titrated, usually from 58.2 µM), for the others: at the top dose activity change, negative = inhibition, most hits filed as inhibitors;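 further: 0% = vehicle wells and -100% = peptide control; nearly all actives have a fitted effect of over 45% in size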
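AMA1 (3D7) with his tag at 25 nM final met compounds first, then biotinylated RON2 peptide at 25 nM; detection used donor plus acceptor beads, 10 µg/mL apiece, read by AlphaScreen after 30 min at room temperature.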
Pf growth 48h – P. falciparum growth inhibition at 48 hours (one generation). P. falciparum luciferase growth in erythrocytes, 48 h. Potency, µM (highest dose often 28.7 µM), inactives show top-dose activity change, negative = inhibition, hits mostly inhibitors. 310,000 compounds, 5.9% hits. AID 504832
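Cell-based growth assay: transgenic P. falciparum expressing firefly luciferase, cultured in red cells within RPMI 1640 containing 0.5% w/v Albumax, 24 mM bicarbonate and gentamycin. A drop in luciferase activity indicates inhibition.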
Pf growth 96h – P. falciparum growth inhibition at 96 hours | 320,000 compounds, 6.9% hits | Potency, µM (top dose mostly 28.7 µM), for inactives: top-dose activity change, negative = inhibition, usual class: inhibitors | P. falciparum luciferase reporter growth, 96 h
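P. falciparum expressing integrated firefly luciferase, in erythrocytes at 2% hematocrit, 0.05% parasitemia, incubated with compounds 96 h at 37 C, 5% CO2. Growth inhibition read as loss of luminescence; two-generation exposure targets delayed-death apicoplast inhibitors.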
HCV inh – blocks hepatitis C virus. 340,000 compounds, 3.4% hits. Potency, µM (titrated, usually from 41.8 µM), without a hit: at the highest dose activity change, negative = inhibition, hits mostly inhibitors. Huh7.5.1 HCVcc-Cre infection, luciferase reporter, 44 h. AID 651820
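Seed cells (1,000/well) for 4 h; treat with compound and infect with HCVcc-Cre, moi about 0.5. Incubate 44 h, then detect luciferase activity.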
The depositor's hits bear a star; ? = inconclusive; · = not tested or not shown; [ ] = remark or other dose. Hits are enriched below; roughly 11% of the tested compounds scored in any of these assays. The call rests on the fitted dose curve; in most records, active means well fitted curve in the direction sought with a large enough effect; inconclusive means small, poorly fitted or top-dose-only effect, or another doubt; inactive means no such curve, though single readings can be large; an effect the other way counts as inactive or inconclusive. Unless noted, on the % scale 0 is the no-effect control and ±100 the full control effect; potency means the concentration at half of the fitted maximal effect.

SMILES	AMA1-RON2 inh	Pf growth 48h	Pf growth 96h	HCV inh
CCCCC[n+]1cccc2c3ccccc3ccc21	0.7%	?	-26.5%	?
CC(Sc1nc2ccccc2c(=O)n1CC1CCCO1)C(=O)N(C)Cc1ccccc1 (stereo not given)	4.5%	?	10.4µM*	?
Cc1ccccc1N=CC=C1OC(C)(C)C(C)(C)O1	7.7%	8.28µM*	36.1%	5.2%
COc1ccc(C(=O)Nc2ccnn2C2CCN(C(=O)c3cc(C)on3)CC2)cc1	2.6%	16.2%	-0.7%	24.1%
O=C(c1ccc2c(c1)N(Cc1ccccc1)CCS2)N1CCOCC1	-6.0%	-7.8%	-12.9%	-12.1%
COc1cccc(-c2nc(CCl)cs2)c1OC	-10.8%	6.0%	30.3%	14.3%
O=C1/C(=C/c2ccccc2Cl)SC(=S)N1CCCC(=O)N(CCO)c1ccccc1	?	?	-27.0%	12.6µM*
CC(C)=CCc1cc([C@@H]2COc3c(ccc4c3C=CC(C)(C)O4)C2)c(O)cc1O	-29.6%	·	·	?
O=C(NC(Nc1nc2ccc([N+](=O)[O-])cc2s1)(C(F)(F)F)C(F)(F)F)c1ccccc1Cl	-6.5%	1.47µM*	0.928µM*	0.562µM*
CCOc1cc(C)nc(N2CCC(C(=O)NCC3CCCO3)CC2)n1 (stereo not given)	11.8%	·	·	?
O=C(c1cc(COc2ccc(F)c(F)c2)on1)N1CCN(C/C=C/c2ccccc2)CC1	4.9%	?	-7.5%	?
Cc1ccc(CSCCNC(=O)c2ccc(Cl)c(S(=O)(=O)N3CCOCC3)c2)cc1	-17.2%	·	5.22µM*	22.4µM*
O=C(OCC(=O)N1CCCCC1)c1c[nH]c2ccccc12	-18.2%	129.4%	243.9%	4.6%
Nc1c(C(=O)NCc2ccccc2)c2nc3ccccc3nc2n1-c1ccc2c(c1)OCO2	4.5%	-85.2%	?	-12.8%
CC(=O)c1cc2c(cc1NC(=O)c1ccccc1C)OCO2	·	17.8%	35.8%	·
CCOC(=O)C(C)n1nc(/C=C/c2ccccc2)ccc1=O (stereo not given)	13.4%	?	?	-3.8%
COC(=O)c1ccc(NC(=O)CCC(=O)c2ccc(F)cc2)cc1	-3.0%	35.2%	22.0%	8.0%
CCOC(=O)CNC(=O)Cn1c(C)cc2ccccc2c1=O	2.5%	0.2%	13.5%	17.6%
O=C(Nc1ccccc1)Nc1nnc([C@@H]2C[C@H](O)[C@@H](CO)O2)s1	-4.2%	·	·	·
Nc1cc(OCC(F)(F)F)cc([N+](=O)[O-])c1	8.0%	23.1%	19.3%	2.6%
C=CCN1C(=O)C(CC(=O)O)SC1=Nc1ccc(C)cc1 (stereo not given)	26.6%	0.0%	?	8.8%
Cc1cccc(Nc2nc(N)c([N+](=O)[O-])c(N3CCCC(C)C3)n2)c1 (stereo not given)	?	11.7µM*	?	?
Cc1ccc(C)c(N2CCN(S(=O)(=O)c3ccc4c(c3)NC(=O)CO4)CC2)c1	0.3%	-9.7%	13.1µM*	22.9%
Cc1ccccc1NC(=O)c1nc(S(C)(=O)=O)ncc1Cl	-5.5%	0.8%	13.1µM*	?
O=C(/C=C/c1ccccc1)Nc1cccc(C(=O)O)c1	8.3%	0.262µM*	?	-1.4%
SMILES	AMA1-RON2 inh	Pf growth 48h	Pf growth 96h	HCV inh
Cc1c(C(=O)NCc2ccccc2)oc2ccc(S(=O)(=O)N3CCCC3)cc12	1.9%	·	?	3.3%
CCOC(=O)Nc1ccc2c(c1)N(C(=O)CN(C)C)c1ccccc1CC2	0.0%	-7.2%	10.4µM*	-26.9%
CCCC(=O)N1CCCC(C(=O)c2cccc(OC(C)C)c2)C1 (stereo not given)	-8.7%	·	·	-22.0%
COc1ccc(C2OCC(C)(C)CO2)cc1OC	-2.4%	·	·	15.7%
CCOc1ccccc1NC(=O)C(OC(=O)c1ccccc1O)c1ccccc1 (stereo not given)	7.0%	-27.9%	?	1.8%
CC(C)COc1ccc(C(=O)Nc2ccc(SC(F)F)cc2)cc1	-0.9%	104.4%	-20.4%	?
CN(C(=O)c1ccco1)c1nc(-c2ccc(F)cc2)cs1	-0.5%	159.0%	?	-21.7%
COCC(C)OC(=O)C(C#N)c1nc2ccccc2nc1N1CCN(Cc2ccccc2)CC1 (stereo not given)	-3.7%	·	?	4.9%
COc1ccc(CN2CCN(CC(O)Cn3c4ccccc4c4ccccc43)CC2)cc1 (stereo not given)	-22.9%	3.29µM*	?	11.2µM*
CCN(CC)C(=O)CSc1nnc(-c2ccccn2)n1Cc1ccccc1	1.2%	-15.2%	1.6%	16.9%
O=C(COc1ncnc2ccccc12)Nc1cc([N+](=O)[O-])ccc1F	21.2%	2.7%	5.22µM*	8.1%
CCOc1cccc2sc(=NC(=O)c3ccco3)n(CC(=O)OC)c12	6.1%	?	-28.4%	11.2µM*
CC1CN(c2ccc([N+](=O)[O-])c(NCCOc3ccccc3)c2)CC(C)N1 (stereo not given)	-17.5%	?	105.0%	?
CCN(CC(=O)Nc1ccc(OC)c(Cl)c1)CC(=O)NC(C)C	-2.2%	-3.8%	?	2.0%
C/C(=N\NC(=O)CNC(=O)c1cccc(F)c1)c1ccc2ccccc2c1	-8.0%	28.0%	33.7%	?
CCOc1ccc(S(=O)(=O)NC2CCCCC2C)cc1 (stereo not given)	17.3%	·	·	8.5%
COc1cc(C(C(=O)NC2CCCCC2)N(Cc2cccs2)C(=O)Cc2c[nH]c3ccccc23)cc(OC)c1OC (stereo not given)	-5.7%	9.28µM*	8.28µM*	?
Cc1ccc(NS(=O)(=O)c2ccc(NC(=O)c3cccc(NC(=O)C(C)C)c3)cc2)cc1	-11.7%	17.1%	1.65µM*	10µM*
Cc1c(CC(=O)N2C[C@H]3C[C@@H](C2)c2cccc(=O)n2C3)c(=O)oc2c(C)c(O)ccc12	3.2%	-7.6%	2.9%	3.0%
CCOP(=O)(OCC)c1nc(-c2cccc3ccccc23)oc1NCCc1ccc(OC)cc1	35.4%	14.7µM*	?	-0.3%
CCOC(=O)N1CCN(c2nc(SC)nc3sc4c(c23)CC(C)(C)OC4)CC1	-3.0%	3.7µM*	·	-11.0%
O=C(c1cc2sccc2n1Cc1ccc(F)cc1)N1CCCc2ccccc21	0.0%	9.28µM*	?	?
C[n+]1ccccc1COc1ccc(C(C)(C)C)cc1	0.9%	?	0.37µM*	?
